Compound activity deposited in PubChem BioAssay by National Center for Advancing Translational Sciences (NCATS).
p53 reactivation: qHTS assay for re-activators of p53 using a Luc reporter | H1299 p53-A138V BP100-luciferase reporter, luminescence, 24 h | Potency, µM (top dose mostly 92.2 µM), usual class: activators | actives 0.063% (n = 320,000) | AID 504706, 2011; further: nearly all actives have a fitted effect of over 45% in size
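H1299 (p53-null), stable ts p53-A138V + BP100-Luc; 1000 cells/well, Opti-MEM/10% FBS; cpd 4 pt, 1:5; 24 h, 37 deg C, 5% CO2; detection reagent 10 min RT; luminescence.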
GLS inh: qHTS for Inhibitors of Glutaminase (GLS); Glutaminase kidney isoform, mitochondrial (Homo sapiens), O94925; GLS enzymatic activity, qHTS titration; Potency, µM (titrated, usually from 45.5 µM), usual class: inhibitors; actives 0.21% (n = 410,000); AID 624170, 2012
Target sequence (O94925 whole entry, looked up, canonical isoform): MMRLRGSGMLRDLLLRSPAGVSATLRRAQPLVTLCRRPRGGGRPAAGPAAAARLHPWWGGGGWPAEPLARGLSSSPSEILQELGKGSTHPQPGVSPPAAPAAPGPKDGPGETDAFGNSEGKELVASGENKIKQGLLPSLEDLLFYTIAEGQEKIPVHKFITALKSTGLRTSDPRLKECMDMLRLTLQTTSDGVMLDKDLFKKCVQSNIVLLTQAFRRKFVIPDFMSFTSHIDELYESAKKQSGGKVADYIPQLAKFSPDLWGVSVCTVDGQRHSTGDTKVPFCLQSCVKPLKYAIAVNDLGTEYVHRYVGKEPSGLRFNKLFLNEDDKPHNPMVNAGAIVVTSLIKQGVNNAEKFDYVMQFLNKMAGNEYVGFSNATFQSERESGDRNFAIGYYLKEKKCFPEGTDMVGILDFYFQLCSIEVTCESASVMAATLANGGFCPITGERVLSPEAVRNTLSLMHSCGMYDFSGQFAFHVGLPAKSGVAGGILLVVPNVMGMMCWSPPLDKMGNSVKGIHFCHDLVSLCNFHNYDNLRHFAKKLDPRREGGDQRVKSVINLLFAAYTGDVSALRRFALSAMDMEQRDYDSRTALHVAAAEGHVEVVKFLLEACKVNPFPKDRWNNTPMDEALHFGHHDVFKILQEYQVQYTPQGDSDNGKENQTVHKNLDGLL
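Two-point fluorescence kinetic (t0, 30 min RT) for hKGA; glutamate detected via glutamate oxidase–HRP–Amplex Red. Substrate: 1 mM L-glutamine solution; buffer 45 mM KH2PO4, pH 8.2.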
N370S GC mod: qHTS Assay for Inhibitors and Activators of N370S glucocerebrosidase as a Potential Chaperone Treatment of Gaucher Disease; N370S GC spleen homogenate, 4MU-glucoside fluorescence; actives 0.092% (n = 330,000); Lysosomal acid glucosylceramidase (Homo sapiens), P04062; Potency, µM (doses to about 59.4 µM), actives largely listed as inhibitors
TCR act: Activators of T cell receptors: qHTS campaign. 330,000 tested, under 10 active. primary human leukocytes, anti-CD3, IL-2 HTRF, 48 h. Potency, µM (top dose mostly 9.22 µM), actives largely listed as activators
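1) Mix primary human leukocytes, a-CD3 beads and compound. 2) Incubate 48 hr. 3) Add HTRF IL-2 reagents (a-IL-2-K, a-IL-2-d2).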
BRCA1 expr up: qHTS Assay to Identify Small Molecule Activators of BRCA1 Expression; MCF7-BRCA1-FFLuc reporter, luminescence, 48 h; response scale: scaled: vehicle 0%, 10 µM genistein 100%; Potency, µM (top dose mostly 46.1 µM), usual class: activators; actives 1.1% (n = 380,000); further: nearly all actives have a fitted effect of over 80% in size
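Compounds are tested at multiple concentrations on MCF7 BRCA1-luciferase reporter cells seeded at 2000 per well; after 48 h, a single luminescence end-point is taken and curves fitted to the normalized data.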
TSHR antagonist: Antagonists of the Thyroid Stimulating Hormone Receptor: HTS campaign. Thyrotropin receptor (Homo sapiens), P16473. TSHR-expressing cells, TSH-stimulated cAMP HTRF, 2 h; active compounds read low. activity change, negative = inhibition, % at 11.5 µM. actives 0.2% (n = 330,000). AID 504810, 2011;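 active means activity change below a set negative limit, meaning inhibition stronger than a set level, cut at about -70% in these data; inconclusive means activity change between two set negative limits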
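TSHR-expressing cells, 200/well, pre-treated with compound, then stimulated with EC80 TSH (4nM final) for 2 hours at 37 deg C. cAMP measured by competitive HTRF: anti-cAMP cryptate antibody in lysis buffer plus cAMP-d2, read after 30 minutes at room temperature.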
Each line names hits and unclear results; the compound was inactive in the other large screens. The list is not random: actives were taken first. Their share in the collection is about 1.4%. Unless noted, the call rests on the fitted dose curve; in most records, active means well fitted curve in the direction sought with a large enough effect; inconclusive means small, poorly fitted or top-dose-only effect, or another doubt; inactive means no such curve, though single readings can be large; an effect the other way counts as inactive or inconclusive.

Cc1ccc(-n2nc(-c3ccccc3)cc2Nc2ccccc2N)cc1	none
OCc1cn(-c2ccccc2)nc1-c1ccco1	BRCA1 expr up inconclusive
Cc1ccc(Nc2ncnc(-n3cccc3)n2)cc1Cl	BRCA1 expr up 6.31µM
Nc1c(C(=O)Nc2ccc3c(c2)OCCO3)nnn1Cc1cccc(Cl)c1	p53 reactivation inconclusive, BRCA1 expr up 3.2µM
Cc1cc(C(=O)N/N=C/c2cc(N=Nc3ccccc3)ccc2O)n[nH]1	p53 reactivation 13µM
CO[C@H]1COC(=O)[C@H](C)NC(=O)C/C=C\[C@@H](C)[C@@H](NS(=O)(=O)c2ccc(C)cc2)COC(=O)C/C=C\[C@@H]1C	none (no result: p53 reactivation, GLS inh, TCR act, BRCA1 expr up, TSHR antagonist)
O=C(NCc1ccc2c(c1)CCO2)Nc1ccccc1	BRCA1 expr up 1.8µM
O=C(O)c1cccc(NC(=S)NC(=O)c2ccc(-c3ccc(Cl)cc3)o2)c1	p53 reactivation inconclusive, BRCA1 expr up 11.2µM
CC(=O)Nc1cc(=O)c2cccnc2[nH]1	GLS inh 16µM (no result: p53 reactivation, N370S GC mod, TSHR antagonist)
CCC1CCCCN1C(=O)CCS(=O)(=O)c1cc2c(cc1C)NC(=O)CO2 (stereo not drawn)	none (no result: p53 reactivation, N370S GC mod, TCR act, TSHR antagonist)
O=C(COc1ncnc2cc(Cl)ccc12)c1ccc2c(c1)OCCO2	BRCA1 expr up 1.78µM
COc1ccc(NC(=S)N(CCCN2CCOCC2)C(C)c2cc3cccc(OC)c3o2)cc1 (stereo not drawn)	TSHR antagonist -75.9
Cc1nc2c(C(=O)NCc3ccccc3)cnn2c(C)c1Cc1ccc(F)cc1	GLS inh 13µM (no result: p53 reactivation, N370S GC mod, TCR act, BRCA1 expr up, TSHR antagonist)
O=C(Nc1nccs1)OCc1ccccc1	BRCA1 expr up 14µM (no result: p53 reactivation, N370S GC mod, TSHR antagonist)
CC(=O)c1ccc2c(c1)C1C=CCC1C(C(=O)O)N2 (stereo not drawn)	GLS inh 2.5µM
Oc1ccc(Nc2nc(-c3ccc4ccccc4c3)cs2)cc1	N370S GC mod inconclusive (no result: GLS inh, TCR act, BRCA1 expr up)
CC12CCC(C(=O)Nc3nc4ccc(Br)cc4s3)(OC1=O)C2(C)C (stereo not drawn)	N370S GC mod inconclusive, BRCA1 expr up 8.91µM
COC(=O)C1=C[C@@H](C(=O)OC)C2C3=C(C(=O)[C@@]2(C)NC(=O)c2ccccc2)[C@H](C)[C@@H]2C(=O)NC(=O)[C@@H]2[C@@H]3C1 (stereo partly drawn)	none (no result: p53 reactivation, GLS inh, TCR act, BRCA1 expr up, TSHR antagonist)
COC(=O)N/N=C/c1cc(C)n(-c2ccccc2)c1C	p53 reactivation inconclusive, BRCA1 expr up inconclusive
Cc1ccc(/C=C/C(=O)Nc2ncc(C)s2)o1	p53 reactivation inconclusive, BRCA1 expr up 3.16µM
O=c1c(-c2ccc(F)cc2)nc2cnc(N3CCOCC3)nc2n1Cc1ccc(F)cc1	none (no result: p53 reactivation, GLS inh, TCR act, BRCA1 expr up, TSHR antagonist)
O=C(NCC1CC1)NC(=O)c1c(F)cccc1Cl	none
CCCCOc1ccc(CSc2ncn[nH]2)cc1	BRCA1 expr up 7.1µM
NC(C(=O)O)C(O)c1ccc(O)c(O)c1 (stereo not drawn)	none (no result: p53 reactivation, N370S GC mod, TCR act, BRCA1 expr up, TSHR antagonist)
O=C(CN1CCN(c2ccccc2O)CC1)NCCCc1ccccc1	GLS inh 5.01µM
